Assay outcomes deposited in PubChem by National Center for Advancing Translational Sciences (NCATS).
This is one part of a sample in which hits are shown more often than they occur.
Shiga toxin inh: blocks Shiga toxin action in Vero cells; Vero cells, Shiga toxin protein synthesis inhibition reporter; inhibition, % at 38.7 µM; actives 9.2% (n = 290,000); in the data active = inhibition mostly above about 28%, no sharp cut-off; inactive = mostly below about 43%
LmPK inh: inhibitors of Leishmania mexicana pyruvate kinase; purified LmPK, Kinase-Glo ATP luminescence, 1 h; actives 0.37% (n = 290,000); Potency, µM (series often up to 57.5 µM), usual class: inhibitors
Target sequence (Q27686 whole entry, looked up): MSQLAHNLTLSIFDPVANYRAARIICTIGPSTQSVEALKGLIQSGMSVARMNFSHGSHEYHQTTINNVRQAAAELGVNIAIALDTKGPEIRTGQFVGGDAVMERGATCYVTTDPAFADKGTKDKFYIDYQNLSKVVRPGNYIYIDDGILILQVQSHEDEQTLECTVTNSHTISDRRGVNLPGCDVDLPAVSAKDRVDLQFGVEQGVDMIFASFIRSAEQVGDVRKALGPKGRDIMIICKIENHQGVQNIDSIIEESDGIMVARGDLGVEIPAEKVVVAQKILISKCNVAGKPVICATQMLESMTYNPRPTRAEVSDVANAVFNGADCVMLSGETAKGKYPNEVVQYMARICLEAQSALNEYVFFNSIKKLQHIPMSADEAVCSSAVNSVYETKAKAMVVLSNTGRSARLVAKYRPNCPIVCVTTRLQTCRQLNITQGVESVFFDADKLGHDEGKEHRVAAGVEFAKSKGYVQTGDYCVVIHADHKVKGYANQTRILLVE
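Purified LmPK (0.1 nM) with 0.5 mM PEP and 0.1 mM ADP in imidazole buffer pH 7.2 with MgCl2/KCl, 1 h at room temperature. ATP formed was read by luciferase luminescence and normalized to no-enzyme and uninhibited controls.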
CHX counter: counter-screen hit for Shiga toxin inhibitors, cycloheximide; actives 12% (n = 300,000); max response, %; cell reporter, cycloheximide protein synthesis inhibition counterscreen; AID 2314; in the data active = max response mostly above about 13%, no sharp cut-off; inactive = mostly below about 14%; also: read at 38.3 µM for the half of the compounds with a filed dose
Tb PYK inh: T. brucei pyruvate kinase inhibition; Q57TT1; TbPYK enzyme, Kinase-Glo Plus ATP luminescence, 45 min; Potency, µM (titrated, usually from 76.8 µM), hits mostly inhibitors; actives 0.12% (n = 410,000); also: nearly all actives have a fitted effect of over 50% in size
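TbPYK + substrate in 50 mM TEA pH 7.2, 100 mM KCl, 10 mM MgCl2, 0.05% BSA, 0.01% Tween-20; cpd pinned; ADP 130 uM final; 45 min RT; Kinase-Glo Plus 10 min; luminescence endpoint.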
FBPA Giardia inh: blocks Giardia fructose-bisphosphate aldolase activity; A8B2U2; purified Giardia FBPA; Potency, µM (titrated, usually from 59.6 µM), usual class: inhibitors; actives 0.71% (n = 290,000); AID 2451; also: nearly all actives have a fitted effect of over 55% in size
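Giardia FBPA (40 nM reagent) was preincubated 10 min at RT with compound (up to 57.5 uM final), then substrate plus GAPDH/TPI/NAD/arsenate coupling system with diaphorase/resazurin was added; resorufin fluorescence (525/598 nm) was read after 20 min.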
Sm TGR inh: inhibitors of Schistosoma mansoni thioredoxin glutathione reductase; purified TGR, DTNB reduction, TNB absorbance 405 nm; AID 485364; Q962Y6; actives 3% (n = 360,000); Potency, µM (doses to about 114 µM), usual class: inhibitors; also: nearly all actives have a fitted effect of over 60% in size
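First, TGR (20 nM dispensed) and NADPH were mixed with compound. Second, a 15 min room-temperature incubation followed. Third, further NADPH and then DTNB were added to start the reaction. Finally, TNB absorbance was monitored kinetically.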
Numbers stand for hits; n = inactive; u = inconclusive; x = no result given. Unless noted, calls follow the shape of the dose curve; as a rule, active = well fitted curve in the direction sought with a large enough effect; inconclusive = small, poorly fitted or top-dose-only effect, or another doubt; inactive = no such curve, though single readings can be large; an effect the other way counts as inactive or inconclusive.

SMILES	Shiga toxin inh	LmPK inh	CHX counter	Tb PYK inh	FBPA Giardia inh	Sm TGR inh
COc1ccc(CN=C(C)c2c(C(F)(F)F)[nH]n(-c3nc4ccccc4s3)c2=O)cc1	122	n	42	n	n	n
O=C(COC(=O)c1ccco1)NCc1ccccc1Cl	85.7	n	32.4	u	n	n
Cc1cc2nn(-c3ccc(F)cc3)nc2cc1N	x	n	58	n	u	u
C=C(C)Cn1c2ccc(NC(=O)NCc3ccccc3)cc2c(=O)n1C	x	x	x	n	x	x
CCCCCCCCN=C(N)c1ccc(C(=O)OCC2CCCCC2)cc1	n	x	n	x	n	x
CCNC(=O)C1(C)CCN(Cc2ccc(OC(F)(F)F)cc2)C1 (stereo not drawn)	x	x	x	n	x	x
COc1cc(/C=C/C(=O)OCC(=O)Nc2ccc([N+](=O)[O-])cc2)ccc1O	n	n	n	n	n	n
Cc1csc(NC(=O)C2CCCC2)n1	n	n	27.8	n	n	n
COc1cc(/C=N/Nc2ccccc2C(F)(F)F)ccc1O	69.2	n	33.1	n	n	39.8µM
CC(=O)Nc1nnc(SCc2ccc(C(=O)Nc3ccccc3F)cc2)s1	n	n	n	n	n	n
O=C(Nc1ccc(Cl)c(C(F)(F)F)c1)N1CCCC(O)C1 (stereo not drawn)	n	n	n	n	n	n
Cc1ccc(Nc2n[nH]c(C)c2[N+](=O)[O-])cc1C	n	n	32	n	n	n
O=C(NCCO)c1ccc2c3n(nc2c1)-c1ccccc1CO3	44.0	u	38.8	n	n	n
CCOC(=O)C1CCN(C(=O)Nc2ccc3c(c2)nc(C)n3C)CC1	53	n	49	n	n	n
O=C(O)[C@H](Cc1ccccc1)N1Cc2ccccc2C1=O	n	n	n	n	n	n
COc1ccc(O)c(/C=N/NC(=O)c2ccc(CSc3nc(C)cc(C)n3)cc2)c1	71	n	61	n	n	n
O=C(C1CC(c2ccccc2O)=NO1)N1CCC2(CC1)OCCO2 (stereo not drawn)	n	n	25	n	n	n
COCCCn1c(-c2ccc(OC)cc2)nc2nc3ccccc3nc21	n	n	n	x	n	n
COc1ccc(Nc2ncnc3sccc23)cc1OC	n	n	n	n	n	n
NC(=O)C1CCN(C2=C(Cl)C(=O)c3ccccc3C2=O)CC1	n	n	n	n	u	0.45µM
Clc1cccc(/C=N/Nc2ncnc3ccccc23)c1	62.2	n	35.3	n	n	n
O=C1NC(=O)/C(=C\c2ccc(Oc3ccc([N+](=O)[O-])cn3)cc2)S1	42	n	34	n	n	n
CCOC1=C2CN(S(=O)(=O)c3ccc(C)cc3)[C@H](c3ccccc3)C[C@@H]2N(S(=O)(=O)c2ccccc2C)[C@H](c2ccccc2)C1	x	x	x	n	x	x
Cc1ccc(-n2nc(C)c3c2OC(N)=C(C#N)C3c2cccs2)cc1 (stereo not drawn)	n	n	17	n	n	n
COc1ccc(Cn2c(-c3ccc(OC)cc3)nc3ccccc32)cc1	n	n	n	n	n	n
SMILES	Shiga toxin inh	LmPK inh	CHX counter	Tb PYK inh	FBPA Giardia inh	Sm TGR inh
Cc1cc(C)cc(NC(=O)Nc2ccc(-n3ccc(C(F)(F)F)n3)cc2)c1	n	n	n	n	n	n
CCOC(=O)/C=c1\s/c(=C(\C#N)C(N)=O)n(-c2ccccc2)c1=O	n	n	n	n	n	10µM
COCCNc1nc(NCCOc2ccccc2)c2sc(-c3ccccc3)cc2n1	x	x	x	n	x	x
COC(=O)c1ccccc1NC(=O)COC(=O)c1ccccc1N=Nc1ccc(N(C)C)cc1	n	n	n	n	n	n
Cc1ccc(C)n1-c1ccc(C(=O)NN)s1	26	n	26	n	n	n
CC1=NN(C(N)=S)C(=O)C1N=Nc1ccc(F)cc1 (stereo not drawn)	66	n	25	n	n	n
O=C1c2ccccc2C(=O)N1CCc1c[nH]c2ccccc12	95	n	48	n	n	n
Cc1ccccc1NNC(N)=S	n	n	n	n	u	n
CCOC(=O)c1ccc(NC(=O)CC(=O)Nc2ccc3nc4n(c(=O)c3c2)CCCCC4)cc1	x	x	x	n	x	n
CCOC(=O)CNC(=O)c1ccccc1	n	n	n	n	n	n
O=C(CSc1nnc(C2CC2)n1C1CC1)c1cc(F)ccc1F	x	x	x	n	x	n
Cc1ccc(-c2nc(N)n(S(C)(=O)=O)n2)cc1	n	n	30	n	n	n
Cc1ccc(NC(=O)c2cc(-c3cccs3)on2)cc1	130.6	n	38.2	n	n	n
O=C1c2ccccc2C(=O)N1c1ccc(-c2nc3ccccc3o2)cc1	n	n	n	x	n	n
CCN1CCN(C(=S)Nc2ccc([N+](=O)[O-])cc2)CC1	n	n	21.4	n	n	n
Cc1cccc2sc(N(Cc3cccnc3)C(=O)CCS(=O)(=O)c3ccccc3)nc12	x	x	x	n	x	4.47µM
CCc1nonc1NC(=O)c1oc2cc(C)c(C)cc2c1C	n	n	25	n	x	n
Cc1ccc(C(=O)Nc2ccccc2OC(F)F)cc1	45	n	37	n	n	n
COc1ccccc1Nc1nc(N)nc(CSC(=S)N2CCCCC2)n1	59	n	31	n	n	n
CC(C)OCCCNc1ncnc2c1[nH]c1ccccc12	n	n	16	n	n	n
COc1cc(Cc2ccc(N)c(OC)c2)ccc1N	n	n	n	n	n	n
CC(=O)N1CCc2c(sc3c2c(=O)n(-c2cccc(Cl)c2)c(=O)n3Cc2ccc(F)cc2Cl)C1	x	x	x	n	x	n
Cc1ccc(NC(=O)CN2CCN(C(=O)C3CC3)CC2)c(F)c1	x	x	x	n	x	x
CN1CCCC1CCNc1ccc2oc3ccccc3c(=O)c2c1 (stereo not drawn)	n	n	25.3	n	n	n
COc1ccc(C(=O)N2CCCCC2CCN2CCCCC2)cc1 (stereo not drawn)	x	x	x	n	x	n
SMILES	Shiga toxin inh	LmPK inh	CHX counter	Tb PYK inh	FBPA Giardia inh	Sm TGR inh
COc1ccc(Cl)cc1NC(=S)NCCCN1CCCC1=O	n	n	n	n	n	50µM
CC(=O)Nc1ccccc1C(=O)C(=O)Nc1ccc(Cl)cc1	75	n	17	n	n	n
CCC(=O)NCCc1nc2cc(NC(=O)c3ccccc3Cl)ccc2n1C	62.2	n	32.3	n	n	n
CCN1C(=O)CSC1=Nc1cccc(C(=O)O)c1	x	n	n	n	n	n
Cc1c(C(=O)NCc2ccoc2)oc2ccc3c(c12)C(=O)CC(C)(C)O3	119	n	61	n	n	u
CC(=O)c1sc(N/N=C2\CC3CC2C(C)C3(C)C)nc1C (stereo not drawn)	48.1	n	34.2	n	u	1.58µM
